The values that follow come from PubChem BioAssay (NCI).

Molecules are shown by their SMILES. About 83,000 compounds went through this panel and 20% of them were active in at least one assay; those are over-represented in the sample as a whole.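 Cell lines were cultured in 96-well plates, exposed to a single compound concentration, and assessed for percent growth 48 hours later.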 Calls of active or inactive are those of the source. Rule for the calls: active = growth percent below 10; inactive = the rest.

For this assay, the system named is UO-31 renal. Description: NCI-60 one-dose screen, 48 h (100 = growth as untreated, 0 = no growth, -100 = all killed). Conditions: 10 µM unless noted.
For the molecule `Nc1ccc(N2CCOCC2)cc1`, the growth was 73.5% (inactive). Turning to `COc1cccc(/C=C\C(=O)c2ccccc2)c1`, the growth is 60.2% (inactive). Take `NS(=O)(=O)c1ccc(-n2ncc3c(=O)[nH]c(CN4CCN(c5cc6c(cc5F)c(=O)c(C(=O)O)cn6C5CC5)CC4)nc32)cc1`: the growth was 70% (inactive). With `COc1cc(C2CC(=O)Nc3c2c(C)nn3-c2nc3ccccc3[nH]2)cc(OC)c1OC` (stereo unspecified) the figure was 96.8% (inactive). In the case of `CN1CCCCC1CCN1c2ccccc2Sc2ccc(Br)cc21` (stereo unspecified), the growth was 32.9% (inactive). As to `Cc1ccc(C2CC3c4ccccc4C2C2CCCCN32)cc1` (stereo unspecified), the growth is 91.7% (inactive). `CCOC(=O)CC(C)=N`: the growth is 98.5% (inactive). Then `N=S(=O)(NC(=O)c1ccc(Cl)cc1Cl)c1ccc(Br)s1` (stereo unspecified), with 79.4% (inactive); and `COc1ccc(CN(c2ccc(C)cc2)C2OC(=O)c3ccccc32)cc1OC` (stereo unspecified), with 94.3% (inactive).

Regarding `c1c2c(cc3c1OCO3)Cc1cc3c(cc1Cc1cc4c(cc1C2)OCO4)OCO3`, the growth was 95.7% (inactive). Take `CCCCCCCCCCCCS(=O)CC(C)O` (stereo unspecified): the growth is 95.3% (inactive). With `CC1(C)CC(C(=O)OCCCCCCCCCCC[P+](c2ccccc2)(c2ccccc2)c2ccccc2)C(C)(C)N1O` (stereo unspecified) the figure was -74.4% (active); with `COc1ccc(/C(=C/c2ccc3ccccc3c2)c2nn[nH]n2)cc1OC`, 41.4% (inactive). With `Cc1cccc(NC(=O)c2sc3nc4c(cc3c2N)C(=O)CCC4)c1` the figure was 41.2% (inactive); with `O=[N+]([O-])c1cccc(C2CC(c3ccccc3)=Nc3ccccc3S2)c1` (stereo unspecified), 59.7% (inactive); with `CCOC(=O)/C=C/c1ccc(C(=O)OCC)[nH]1`, 72.1% (inactive). Then `CS(CCCCN=C=S)=NC(=O)c1c(F)c(F)c(F)c(F)c1F` (stereo unspecified), with 59.6% (inactive); and `COC1C/C(=N\O)C2OC(c3ccccc3)OCC2O1` (stereo unspecified), with 87.2% (inactive); and `Cc1cc(Nc2nc(N3CCN(C)CC3)nc3ccccc23)n[nH]1`, with 54.9% (inactive). `O=C1Nc2ccccc2/C1=C/C(=N/c1nnc(-c2ccccc2)s1)c1ccccc1`: the growth is -87.2% (active). Then `COc1ccc(N(Cc2cc(OC)c(OC)c(OC)c2)C2OC(=O)c3ccccc32)cc1` (stereo unspecified), with 53.5% (inactive); and `Cc1csc2ccc(Cl)cc12`, with 81.6% (inactive).

For the molecule `O=C1Nc2ccccc2/C1=C/C(=N/c1nnc(-c2ccc(Cl)cc2)s1)c1ccccc1`, the growth was -69.2% (active). With `CC(=O)OCC1OC(OC2=C(CC=C(Cl)Cl)C(=O)c3ccccc3C2=O)C(OC(C)=O)C(OC(C)=O)C1OC(C)=O` (stereo unspecified) the figure was 69.3% (inactive); with `O=C(/C=C/c1ccc(B(O)O)cc1)/C=C/c1ccc(B(O)O)cc1`, -72.3% (active); with `Cc1cc2cc3cc(C)c(N(C)C)cc3[n+](C)c2cc1N(C)C`, 62.1% (inactive).
